# Source: PubChem BioAssay (National Center for Advancing Translational Sciences (NCATS))
# Sampled rows, rich in hits. Any-hit rate of the full collection: about 19%.
# HT1080 IDH1KD tx – kills HT-1080 cells with IDH1 knockdown; AID 686971; 360,000 tested, 2% active; Potency, µM (series often up to 46.1 µM), inactives show at the top dose activity, negative = toxicity, most hits filed as cytotoxic; HT-1080 IDH1 knockdown viability, ATP luminescence, 48 h;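 further: potency means the concentration at half of the fitted maximal effect; 0% = DMSO wells and -100% = cell-free medium wells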
#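 % activity derives from luminescence (CellTiter-Glo), normalised to DMSO and no-cell wells. HT-1080-IDH1KD cells, 750/well, had 48 h compound exposure at 37 °C.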
# IL1B secr inh – inhibitors of inflammasome signaling (IL-1 beta secretion); THP-1 LPS/ATP IL-1B secretion, AlphaLISA, 16 h; active compounds read low; activity change, % at 57.5 µM; 360,000 tested, 4.7% active; AID 743279; in the data active means activity change below about -50%; inconclusive means mostly about -30% to -49%
#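 Secreted IL-1B measured by AlphaLISA bead assay after 16 h compound exposure of THP-1 cells; compounds (final up to 57.5 uM) added 1 h before LPS (250 ng/mL) and ATP (1.25 mM) stimulation; lower signal means less secretion.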
# DT40 TDP1 CPT – growth inhibition of DT40 Tdp1-/-;hTDP1 cells with camptothecin (screen for TDP1 inhibitors); chicken DT40 Tdp1-/-;hTDP1 cells + 20 nM CPT, ATP luminescence, 48 h; Potency, µM (titrated, usually from 46.2 µM), for inactives: top-dose activity change, negative = growth inhibition, most hits filed as inhibitors; 420,000 tested, 12% active; AID 686979; further: potency means the concentration at half of the fitted maximal effect; nearly all actives have a fitted effect of over 55% in size
#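 Chicken DT40 Tdp1-/- cells stably complemented with human TDP1 were seeded at 400 cells/well in medium containing 20 nM camptothecin, exposed to pin-transferred compounds, and grown at 37 °C for at least 48 hr. Viability was read as ATP luminescence.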
# HT1080NT lethal – kills 2HG-producing HT-1080-NT fibrosarcoma cells; Potency, µM (doses to about 46.1 µM), for inactives: top-dose activity, negative = less viability, most hits filed as cytotoxic; AID 686970; 360,000 tested, 1.6% active; HT-1080-NT fibrosarcoma viability, CellTiter-Glo ATP luminescence, 48 h;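 further: NT is the 2HG producing partner of a matched IDH1 knockdown line; potency means the concentration at half of the fitted maximal effect; 0% = DMSO-treated cells and -100% = media-only wells without cells; nearly all actives have a fitted effect of over 55% in size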
#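 Read-out is CellTiter-Glo luminescence after 10 minutes at room temperature, following 48 hours' compound treatment of HT-1080-NT cells (750 cells/well, RPMI, 5% FBS, 37 degrees C).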
# DT40 TDP1 no CPT – qHTS for Inhibitors of human tyrosyl-DNA phosphodiesterase 1 (TDP1): qHTS in cells in absence of CPT | DT40 Tdp1-/- hTDP1 cells, no CPT, ATP luminescence, 48 h | Potency, µM (doses to about 46.2 µM), for inactives: at the top dose activity change, negative = growth inhibition, usual class: inhibitors | 420,000 tested, 15% active; further: potency means the concentration at half of the fitted maximal effect; nearly all actives have a fitted effect of over 55% in size
#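 Growth of hTDP1-complemented DT40 Tdp1-knockout cells is measured by ATP luminescence after at least 48 hr compound exposure at 37 °C, with DMSO substituting for the 20 nM CPT used in the parallel screen.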
# uPA surface inh – blocks generation of uPA at the cell surface. cell surface uPA generation assay, qHTS. Potency, µM (doses to about 38.3 µM), without a hit: at the top dose activity change, negative = inhibition, actives largely listed as inhibitors. 330,000 tested, 0.31% active. AID 540303; active means well fitted inhibition curve with a large enough effect; inconclusive means small, poorly fitted or top-dose-only effect; inactive means no such curve, though single readings can be large or run the other way; tested in mouse RAW 264.7 cells; further: potency means the concentration at half of the fitted maximal effect; nearly all actives have a fitted effect of over 55% in size
# * hit, by the source's call; ? = inconclusive; nt = no result given; [ ] = dose if it differs, or a comment. Unless noted, the call rests on the fitted dose curve; in most records, active means well fitted curve in the direction sought with a large enough effect; inconclusive means small, poorly fitted or top-dose-only effect, or another doubt; inactive means no such curve, though single readings can be large; an effect the other way counts as inactive or inconclusive. Unless noted, on the % scale 0 is the no-effect control and ±100 the full control effect.
SMILES,HT1080 IDH1KD tx,IL1B secr inh,DT40 TDP1 CPT,HT1080NT lethal,DT40 TDP1 no CPT,uPA surface inh
O=C(CSc1cn(CCNC(=O)c2ccccc2F)c2ccccc12)Nc1ccc2c(c1)OCCO2,nt,nt,23.1µM*,nt,16.4µM*,nt
C=CCn1c(SCc2c(C)noc2C)nc2cc(C(=O)O)ccc2c1=O,7.08µM*,30.6,?,6.31µM*,?,nt
COCCN1C(=O)CCC1(C)C(=O)Nc1ccc2c(c1)OCCO2 (configuration not stated),8.4%,-20.1,15.5%,28.5%,2.0%,nt
CC1NS(=O)(=O)c2cc([N+](=O)[O-])ccc21 (configuration not stated),9.1%,16.5,-5.5%,19.0%,-21.8%,nt
CCc1c(-c2ccccc2)ncn1Cc1cccc(-c2ccccc2)c1,?,-21.8,8.2µM*,?,8.2µM*,nt
COc1ccc(S(=O)(=O)Nc2ccc(OCC(=O)O)cc2)c2ccccc12,20.0%,9.8,1.7%,12.7%,-0.3%,-2.0%
CCCOc1ccc(C(=O)Nc2ccc(CN3CCOCC3)cc2)cc1,-5.1%,-20.8,?,-9.9%,?,-7.1%
O=C(c1ccc2c(c1)OCCO2)N(Cc1cccnc1)c1nc2c(F)cccc2s1,nt,nt,20.6µM*,nt,?,nt
CCn1c(=O)c(CCC(=O)NCCN2CCOCC2)c(C)c2c(C)nn(-c3cccc(C)c3)c21,-0.6%,-4.8,?,-0.5%,16.4µM*,1.9%
Cc1cc(NC(=O)C2CCCN(S(=O)(=O)c3cccc4nonc34)C2)ccc1Br (configuration not stated),nt,nt,?,nt,16.4µM*,nt
CCC(=O)N[C@@H]1c2ccccc2C2(CCN(Cc3[nH]c4c(Cl)cccc4c3C)CC2)[C@H]1OC,nt,nt,-13.7%,nt,-26.5%,nt
CCCCNc1c(-c2ccc(OC)c(SC3CCCCC3)c2)nc2ccc(C)cn12,?,-58.8*,5.8µM*,?,8.2µM*,?
CCOC(=O)c1cc(S(=O)(=O)N2CCN(c3ccc(C)cc3C)CC2)[nH]n1,nt,nt,9.2µM*,nt,20.6µM*,nt
CCN1CCN(CC(=O)Nc2cccc(C)c2C)C(=O)C1=O,1.2%,-0.7,2.31µM*,-0.2%,-25.3%,-62.1%
Cc1nc(N2C(=O)c3oc4ccccc4c(=O)c3C2c2ccccc2F)sc1C (configuration not stated),nt,nt,1.5%,nt,-5.1%,nt
CCN(C(=O)CN1C(=O)CN(C)C1=O)c1cccc2ccccc12,-10.8%,?,11.6µM*,3.3%,?,-3.0%
CCCCN(CC)CCCn1cnc2c([nH]c3ccc(Cl)cc32)c1=O,nt,nt,20.6µM*,nt,20.6µM*,nt
O=S(=O)(c1ccccc1)N1N=C(c2cccs2)CC1c1cccc(O)c1 (configuration not stated),-9.7%,?,?,-18.1%,16.4µM*,2.7%
CCOC(=O)c1ccc(NC(=O)CC2C(=O)N(c3ccccc3)C(=O)N2Cc2ccc(C)cc2)cc1 (configuration not stated),nt,nt,?,nt,23.1µM*,nt
CC(C)n1c(CN(C)Cc2ccccc2)nc2c1c(=O)n(C)c(=O)n2C,?,3.4,0.731µM*,-9.2%,0.411µM*,-6.3%
CCOC(=O)c1ccc(OCC2c3cc(OC)c(OC)cc3CCN2C(=O)Cc2ccc(F)cc2)cc1 (configuration not stated),nt,nt,23.1µM*,nt,18.4µM*,nt
Cn1nc(-c2ccccc2)cc1NC(=O)Nc1ccc(C(C)(C)C)cc1,-17.9%,-54.4*,?,-1.6%,?,-4.4%
CC1Cc2ccccc2N1C(=O)CCN1C(=O)C2C3C=CC(C3)C2C1=O (configuration not stated),-0.2%,26.7,1.8%,-3.2%,-24.5%,-1.8%
Cc1cc(C)nc(NS(=O)(=O)c2ccc(NC(=O)c3ccc(O)cc3O)cc2)n1,5.0%,-11.0,11.7%,2.0%,-8.7%,2.4%
COc1cc(CC(=O)NC2CCCc3ccccc32)cc(OC)c1OC (configuration not stated),4.7%,23.4,?,0.7%,?,4.3%
SMILES,HT1080 IDH1KD tx,IL1B secr inh,DT40 TDP1 CPT,HT1080NT lethal,DT40 TDP1 no CPT,uPA surface inh
CCn1nc(C)c(CN2CCCC(CNS(=O)(=O)c3ccc(OC)cc3)C2)c1C (configuration not stated),-6.7%,22.1,20.6µM*,-0.6%,?,-14.6%
CC1CCC(C(C)C)C(OC(=O)CSc2nnc(N)s2)C1 (configuration not stated),1.0%,14.3,?,-1.3%,-29.1%,-4.7%
CCCCOC(=O)C(C#N)c1nc2ccccc2nc1N1CCN(Cc2ccc3c(c2)OCO3)CC1 (configuration not stated),-5.7%[9.24 µM],-3.7,16.4µM*,-3.4%,18.4µM*,-7.2%
COc1cc(Cl)c(C)cc1NC(=O)CC1CCCC1,0.0%,-3.9,8.8%,-5.9%,-21.7%,-2.3%
Cn1cc(CN2CCCC(C(=O)c3cccs3)C2)c(-c2cccc(Cl)c2)n1 (configuration not stated),-14.6%,-28.3,?,-19.8%,16.4µM*,-3.2%
Cc1cc2nc(N=C(N)N)nc(C)c2cc1C,-0.1%,-78.4*,14.6µM*,-22.1%,8.2µM*,-4.2%
CCc1ccc2[nH]c(=O)c(CN(Cc3nnnn3C3CCCC3)C3CCCCC3)cc2c1,?,?,?,-12.4%,?,-11.4%
Cc1cc(C)c2c(c1)-c1c(ssc1=S)C(C)(C)N2C(=O)CN1C(=O)c2ccccc2C1=O,-1.6%,-2.7,20.6µM*,-2.5%,?,?
CCCCn1cc2c(c1-c1ccc(Cl)cc1)c(=O)n(C)c(=O)n2C,nt,nt,?,nt,14.6µM*,nt
COC(=O)c1cccc(Oc2cccc(Cl)n2)c1,10.2%,4.3,5.1%,-1.3%,-12.6%,-8.9%
Cc1cnc(-n2ncc(C(=O)NCCCc3ccncc3)c2C)nc1-c1ccc(F)cc1,nt,nt,10.3%[9.04 µM],nt,-12.6%,nt
Cc1ccc(S(=O)(=O)N2CCOC2CNC(=O)C(=O)NCCc2ccccc2)cc1 (configuration not stated),-19.3%,-5.5,?,-0.2%,-21.4%,-1.7%
O=C(CN1CCN(c2ccccc2)CC1)Nc1cccc(C(F)(F)F)c1,-1.0%,14.5,0.8%,6.7%,-13.0%,-0.6%
Cc1ccc(C2c3[nH]c4ccccc4c3C[C@H]3C(=O)N(c4ccccc4C(=O)N4CCC(C(=O)O)CC4)C(=O)N23)cc1 (some centres not stated),3.7%,18.4,1.6%,-9.6%,-6.8%,0.2%
O=C1/C(=C/c2ccc(N3CCOCC3)o2)SC(=Nc2ccccc2)N1CCc1c[nH]c2ccccc12,4.11µM*,-99.5*,2.91µM*,7.31µM*,2.06µM*,-9.0%
CCCCOc1ncnc2c1[nH]c1ccc(C)cc12,4.61µM*,nt,?,?,20.6µM*,-7.0%
CCCc1nc2c3ccccc3ccn2c1CC1CCCCC1,?,0.0,?,?,?,nt
O=C(c1ccco1)N1CCN(C(=O)c2ccc(-c3cccc(C(F)(F)F)c3)o2)CC1,-21.7%,-70.3*,?,-28.7%,20.6µM*,-1.6%
CCOC(=O)N/N=C/C=C/c1ccccc1,2.2%,0.0,3.5%,7.3%,-12.7%,3.1%
COc1ccc(-c2nc3ccccc3o2)cc1NC(=O)Cc1ccc(Cl)cc1,nt,nt,-25.5%,nt,-14.4%,nt
CC1OC(C2CCCCC2)Cc2[nH]c(=S)[nH]c(=O)c21 (configuration not stated),0.1%,70.0,?,-1.5%,?,nt
